Assay outcomes (PubChem BioAssay)
SRC3 TRFRET art = counter-screen for PPARgamma SRC-3 recruitment agonists: TR-FRET artefact | PPARgamma/SRC-3 format; stronger effect = higher value | TR-FRET ratio at 8 µM | 99,000 tested, 0.39% active
TR-FRET SRC-2 ct = TR-FRET artefact, counter-screen to PPARgamma/SRC-2 agonist assay; 200,000 tested, 0.4% active; AID 1049; stronger effect = higher value; TR-FRET ratio at 8 µM
PPARg SRC-3 ag = agonists of human PPARgamma SRC-3 coactivator recruitment. P37231. biochemical PPARgamma/SRC-3 coactivator recruitment assay. activation, % at 8 µM. 200,000 tested, 0.26% active. AID 731; in the data active = activation above about 23%
PPARg SRC2 recr = PPARgamma-driven SRC-2 recruitment agonism; PPARgamma LBD-SRC-2 recruitment, biochemical; activation, % at 8 µM; P37231; 200,000 tested, 0.34% active; in the data active = activation above about 22%
SRC1 TRFRET art = flags TR-FRET format artefacts in PPARgamma SRC-1 recruitment agonist screen. TR-FRET ratio at 8 µM. 99,000 tested, 0.34% active. TR-FRET detection artefact counter-screen, emission ratio; stronger effect = higher value. AID 1051; in the data active = TR-FRET ratio above about 2300
PPARg SRC-1 ag = agonists of human PPARgamma SRC-1 coactivator recruitment. P37231. PPARgamma-SRC-1 coactivator recruitment biochemical assay. activation, % at 8 µM. 200,000 tested, 0.41% active. AID 631; in the data active = activation above about 19%
PPARg SRC2 conf = confirmation of agonists of SRC-2 recruitment by human PPARgamma | shares compounds with PPARg SRC-3 ag | biochemical SRC-2 recruitment by PPARgamma | activation, % at 8 µM | 790 tested, 52% active; in the data active = activation above about 22%
PPARg SRC1 ag = human PPARgamma SRC-1 recruitment agonism, confirmation; shares compounds with PPARg SRC-3 ag; PPARgamma–SRC-1 coactivator recruitment biochemical assay; activation, % at 8 µM; 790 tested, 43% active; in the data active = activation above about 20%
PPARg SRC3 conf = human PPARgamma SRC-3 recruitment agonism, confirmation; activation, % at 8 µM; 790 tested, 29% active; biochemical PPARgamma-SRC-3 coactivator recruitment, agonist mode; shares compounds with PPARg SRC-3 ag; AID 1301; in the data active = activation above about 24%
Target sequence (P37231 whole entry, looked up): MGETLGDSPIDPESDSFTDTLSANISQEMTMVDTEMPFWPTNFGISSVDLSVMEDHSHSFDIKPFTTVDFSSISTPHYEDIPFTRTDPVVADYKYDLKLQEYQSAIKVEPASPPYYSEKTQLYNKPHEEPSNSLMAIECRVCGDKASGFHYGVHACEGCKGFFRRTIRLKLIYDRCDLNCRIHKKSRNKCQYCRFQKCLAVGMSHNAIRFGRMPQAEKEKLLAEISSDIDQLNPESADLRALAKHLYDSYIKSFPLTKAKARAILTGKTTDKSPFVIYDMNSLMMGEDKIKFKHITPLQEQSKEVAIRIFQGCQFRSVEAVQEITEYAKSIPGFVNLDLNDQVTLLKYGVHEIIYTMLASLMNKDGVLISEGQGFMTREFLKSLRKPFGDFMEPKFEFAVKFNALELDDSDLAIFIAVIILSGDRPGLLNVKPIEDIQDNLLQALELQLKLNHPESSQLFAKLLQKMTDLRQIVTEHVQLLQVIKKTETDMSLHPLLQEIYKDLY
Target sequence (Q9Y6Q9 whole entry, looked up): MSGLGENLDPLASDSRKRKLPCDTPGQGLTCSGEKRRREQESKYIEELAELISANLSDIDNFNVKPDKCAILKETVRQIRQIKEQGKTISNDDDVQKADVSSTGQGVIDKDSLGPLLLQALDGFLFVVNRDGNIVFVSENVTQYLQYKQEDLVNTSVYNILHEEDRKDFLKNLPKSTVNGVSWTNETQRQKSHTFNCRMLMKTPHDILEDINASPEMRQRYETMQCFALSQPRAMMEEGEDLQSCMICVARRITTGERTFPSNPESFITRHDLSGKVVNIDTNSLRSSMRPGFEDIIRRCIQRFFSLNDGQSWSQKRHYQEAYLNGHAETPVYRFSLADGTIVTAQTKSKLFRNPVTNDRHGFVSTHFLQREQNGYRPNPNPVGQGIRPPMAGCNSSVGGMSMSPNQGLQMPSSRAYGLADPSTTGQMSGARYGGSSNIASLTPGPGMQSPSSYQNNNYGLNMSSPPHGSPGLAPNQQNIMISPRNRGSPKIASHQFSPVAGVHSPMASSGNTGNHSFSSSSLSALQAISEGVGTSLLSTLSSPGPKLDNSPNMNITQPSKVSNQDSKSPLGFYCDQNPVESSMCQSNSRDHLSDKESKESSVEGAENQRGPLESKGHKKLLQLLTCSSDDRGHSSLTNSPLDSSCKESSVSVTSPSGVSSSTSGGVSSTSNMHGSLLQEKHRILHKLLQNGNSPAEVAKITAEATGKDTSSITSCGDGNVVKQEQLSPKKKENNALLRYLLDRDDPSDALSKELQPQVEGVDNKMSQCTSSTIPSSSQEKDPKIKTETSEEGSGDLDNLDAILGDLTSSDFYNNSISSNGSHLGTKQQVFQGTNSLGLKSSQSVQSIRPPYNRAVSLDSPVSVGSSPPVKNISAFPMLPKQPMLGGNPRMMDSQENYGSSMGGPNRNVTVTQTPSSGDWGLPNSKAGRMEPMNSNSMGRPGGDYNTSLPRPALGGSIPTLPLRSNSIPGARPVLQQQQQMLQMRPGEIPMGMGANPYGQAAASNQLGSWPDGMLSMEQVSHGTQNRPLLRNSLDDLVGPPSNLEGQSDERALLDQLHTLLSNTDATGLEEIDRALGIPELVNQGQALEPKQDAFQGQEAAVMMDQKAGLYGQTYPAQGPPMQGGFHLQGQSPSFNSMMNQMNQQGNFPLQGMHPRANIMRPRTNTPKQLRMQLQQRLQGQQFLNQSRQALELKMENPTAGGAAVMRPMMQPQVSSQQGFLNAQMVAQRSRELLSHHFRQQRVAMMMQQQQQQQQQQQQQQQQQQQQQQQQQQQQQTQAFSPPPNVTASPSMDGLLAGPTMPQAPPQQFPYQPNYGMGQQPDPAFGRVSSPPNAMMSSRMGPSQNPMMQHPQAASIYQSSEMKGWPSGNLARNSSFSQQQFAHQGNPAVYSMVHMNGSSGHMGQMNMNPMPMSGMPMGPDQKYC
Hits are given with their value. Shown are actives, neighbours in structure and some others; about 0.9% of the full set was active somewhere. Cut-off read from the data, not from the text of the source, unless noted: active = TR-FRET ratio above about 2000; inactive = the rest.

`c1ccc(-c2nc(-c3cccs3)[nH]c2-c2ccccc2)cc1` gave TR-FRET SRC-2 ct inactive, PPARg SRC-3 ag inactive, PPARg SRC2 recr inactive, PPARg SRC-1 ag 25, PPARg SRC2 conf 23, PPARg SRC1 ag inactive and PPARg SRC3 conf inactive.
For Cc1c(Cl)c(-c2n[nH]c(=S)n2-c2ccc(F)cc2)nn1C the results were TR-FRET SRC-2 ct 2050, PPARg SRC-3 ag 48, PPARg SRC2 recr 31, PPARg SRC-1 ag 33, PPARg SRC2 conf 28, PPARg SRC1 ag inactive and PPARg SRC3 conf inactive.
For CN1C(=O)/C(=C/C=C2\SCCN2C)N(C)C1=S the results were SRC3 TRFRET art inactive, TR-FRET SRC-2 ct inactive, PPARg SRC-3 ag inactive, PPARg SRC2 recr inactive, SRC1 TRFRET art inactive, PPARg SRC-1 ag 23.2, PPARg SRC2 conf inactive, PPARg SRC1 ag inactive and PPARg SRC3 conf inactive.
For COC(=O)c1sccc1-c1ccc(/C=N/OC(=O)c2ccccc2)o1 the results were TR-FRET SRC-2 ct 2291, PPARg SRC-3 ag 47, PPARg SRC2 recr 56, PPARg SRC-1 ag 31, PPARg SRC2 conf 56, PPARg SRC1 ag 49 and PPARg SRC3 conf 40.
`O=C1OCC2=C1C(c1ccc(F)cc1)CC(=O)N2c1ccccc1` (configuration not stated) gave SRC3 TRFRET art inactive, TR-FRET SRC-2 ct inactive, PPARg SRC-3 ag inactive, PPARg SRC2 recr inactive, SRC1 TRFRET art inactive and PPARg SRC-1 ag inactive.
Screening CCOC(=O)CSc1c(-c2cccs2)[nH]c2ccccc12 returned SRC3 TRFRET art inactive, TR-FRET SRC-2 ct inactive, PPARg SRC-3 ag inactive, PPARg SRC2 recr 24.7, SRC1 TRFRET art inactive, PPARg SRC-1 ag inactive, PPARg SRC2 conf 32.0, PPARg SRC1 ag 23.1 and PPARg SRC3 conf inactive.
Screening CC(CCCC(C)(C)O)NCc1cn[nH]c1-c1ccc2c(c1)OCO2 (configuration not stated) returned SRC3 TRFRET art inactive, TR-FRET SRC-2 ct inactive, PPARg SRC-3 ag inactive, PPARg SRC2 recr inactive, SRC1 TRFRET art inactive and PPARg SRC-1 ag inactive.
`O=C(Nc1ccccc1F)c1ccc(-n2cncn2)nc1` gave TR-FRET SRC-2 ct inactive, PPARg SRC-3 ag inactive, PPARg SRC2 recr 23.4, PPARg SRC-1 ag inactive, PPARg SRC2 conf inactive, PPARg SRC1 ag inactive and PPARg SRC3 conf inactive.
For Clc1ccc(-c2ccnc(-n3cccc3)n2)s1 the results were SRC3 TRFRET art inactive, TR-FRET SRC-2 ct inactive, PPARg SRC-3 ag inactive, PPARg SRC2 recr inactive, SRC1 TRFRET art inactive and PPARg SRC-1 ag inactive.
Screening C#CCNC(=O)C1=C[C@H](C2CCCCC2)C[C@H](OCc2ccc(CO)cc2)O1 returned SRC3 TRFRET art inactive, TR-FRET SRC-2 ct inactive, PPARg SRC-3 ag inactive, PPARg SRC2 recr inactive, SRC1 TRFRET art inactive, PPARg SRC-1 ag 24, PPARg SRC2 conf inactive, PPARg SRC1 ag inactive and PPARg SRC3 conf inactive.
`CC(=O)Oc1c(/C=C(\C#N)C(N)=O)[nH]c2ccccc12` gave SRC3 TRFRET art inactive, TR-FRET SRC-2 ct inactive, PPARg SRC-3 ag inactive, PPARg SRC2 recr 22.4, SRC1 TRFRET art inactive, PPARg SRC-1 ag 20.7, PPARg SRC2 conf 22.3, PPARg SRC1 ag inactive and PPARg SRC3 conf inactive.
For O=C(Nc1ccccc1F)Nc1cc(S(=O)(=O)N2CCOCC2)ccc1N1CCCC1 the results were SRC3 TRFRET art inactive, TR-FRET SRC-2 ct inactive, PPARg SRC-3 ag inactive, PPARg SRC2 recr inactive, SRC1 TRFRET art inactive and PPARg SRC-1 ag inactive.
For O=C(CSc1ncnc2c1oc1ccccc12)Nc1ccccc1F the results were TR-FRET SRC-2 ct inactive, PPARg SRC-3 ag 27, PPARg SRC2 recr inactive, PPARg SRC-1 ag 33, PPARg SRC2 conf 37, PPARg SRC1 ag 29 and PPARg SRC3 conf inactive.
For Brc1ccc(-c2nc3ccccc3s2)s1 the results were TR-FRET SRC-2 ct 3008, PPARg SRC-3 ag 93, PPARg SRC2 recr 63, PPARg SRC-1 ag 71, PPARg SRC2 conf 89, PPARg SRC1 ag 66 and PPARg SRC3 conf 59.
O=C(Cc1sc(-c2ccccc2Cl)nc1-c1ccccc1)Nc1ccc(F)cc1 was read as TR-FRET SRC-2 ct 2292, PPARg SRC-3 ag inactive, PPARg SRC2 recr inactive, PPARg SRC-1 ag 29.4, PPARg SRC2 conf inactive, PPARg SRC1 ag inactive and PPARg SRC3 conf inactive.
Screening O=S(=O)(c1ccc2ncn(O)c2c1)N1CCOCC1 returned SRC3 TRFRET art inactive, TR-FRET SRC-2 ct inactive, PPARg SRC-3 ag inactive, PPARg SRC2 recr inactive, SRC1 TRFRET art inactive and PPARg SRC-1 ag inactive.
Screening CCCSc1nc(=O)n2cccc(C)c2n1 returned TR-FRET SRC-2 ct inactive, PPARg SRC-3 ag inactive, PPARg SRC2 recr inactive and PPARg SRC-1 ag inactive.
N#Cc1ccc(-c2ccc(F)cc2)nc1SCC(=O)Nc1sc2c(c1C#N)CCC2 was read as TR-FRET SRC-2 ct inactive, PPARg SRC-3 ag inactive, PPARg SRC2 recr inactive, PPARg SRC-1 ag 20, PPARg SRC2 conf inactive, PPARg SRC1 ag inactive and PPARg SRC3 conf inactive.
Screening c1coc(C2Nc3cccc4cccc(c34)N2)c1 returned TR-FRET SRC-2 ct inactive, PPARg SRC-3 ag inactive, PPARg SRC2 recr inactive and PPARg SRC-1 ag inactive.
`COC(=O)c1ccc2nc(Nc3nc4ccc(F)cc4s3)sc2c1` gave SRC3 TRFRET art inactive, TR-FRET SRC-2 ct inactive, PPARg SRC-3 ag inactive, PPARg SRC2 recr inactive, SRC1 TRFRET art 2480, PPARg SRC-1 ag 23, PPARg SRC2 conf inactive, PPARg SRC1 ag inactive and PPARg SRC3 conf inactive.
`O=C(O)[C@H]1CCCC[C@H]1C(=O)Nc1ccc(Nc2ccccc2)cc1` gave TR-FRET SRC-2 ct inactive, PPARg SRC-3 ag inactive, PPARg SRC2 recr 27, PPARg SRC-1 ag inactive, PPARg SRC2 conf inactive, PPARg SRC1 ag inactive and PPARg SRC3 conf inactive.
CSC1=NSC2=NC(=O)/C(=C\c3coc4ccccc4c3=O)C(=N)N12 was read as SRC3 TRFRET art inactive, TR-FRET SRC-2 ct inactive, PPARg SRC-3 ag 28, PPARg SRC2 recr inactive, SRC1 TRFRET art inactive, PPARg SRC-1 ag 25, PPARg SRC2 conf inactive, PPARg SRC1 ag inactive and PPARg SRC3 conf inactive.
`O=C(c1cc(-c2ccccn2)nc2c(Cl)cccc12)N1CCN(C(=O)C2CCCO2)CC1` (configuration not stated) gave TR-FRET SRC-2 ct inactive, PPARg SRC-3 ag inactive, PPARg SRC2 recr inactive and PPARg SRC-1 ag inactive.
Screening Cc1cc(-c2sccc2Br)nc(-n2cccc2)n1 returned SRC3 TRFRET art 2170, TR-FRET SRC-2 ct inactive, PPARg SRC-3 ag inactive, PPARg SRC2 recr inactive, SRC1 TRFRET art inactive, PPARg SRC-1 ag 22, PPARg SRC2 conf inactive, PPARg SRC1 ag inactive and PPARg SRC3 conf inactive.
